Test [1] deals with Cytochrome P450 3A4 (Homo sapiens) (UniProt P08684). Briefly: qHTS Assay for Inhibitors and Substrates of Cytochrome P450 3A4 (AID 884). Further: potency means the concentration at half of the fitted maximal effect; nearly all actives have a fitted effect of over 50% in size. An outline of the steps:
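Luminescent readout of luciferin produced by CYP3A4 (20 nM) dealkylation of Luciferin-PPXE, 25 uM (its KM). NADPH-driven reaction ran 60 min at RT after 10 min compound preincubation; data scaled to 57 uM ketoconazole as 100% inhibition.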
(In general: Quantitative high-throughput screening tests each substance at several concentrations.)

Test [2] shares this target. Briefly: qHTS Assay for Activators of Cytochrome P450 3A4 (AID 885). Further: nearly all actives have a fitted effect of over 65% in size. Put shortly: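 Activators are scored by enhanced luminescence from CYP3A4 conversion of luciferin-PPXE (25uM, equal to KM) to luciferin, after 60 min at RT with an NADPH-regenerating system.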
The nature of test [3]: qHTS Assay for Lipid Storage Modulators (AID 1519; calls by dose curve; on activity change, negative = inhibition: on the % scale 0 is the no-effect control and ±100 the full control effect). Conditions: Drosophila S3 cells, BODIPY lipid droplet/cell ratio, laser cytometry, cells loaded with oleic acid; for activity change, negative = inhibition: at 57.5 µM (top of the series). Put shortly:
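Cells seeded at 5,000 per well were treated with compounds over a concentration series and loaded with oleic acid (400 uM, as added). Lipid droplet fluorescence (488 nm excitation, 500-530 nm channel) was read by laser-scanning cytometry and normalized to 20 uM Triacsin C.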

Test [4] has as its target Cytochrome P450 2C9 (Homo sapiens) (UniProt P11712). Briefly: Cytochrome P450 family 2 subfamily C member 9 (CYP2C9) small molecule antagonists: luciferase biochemical (cell-free) qHTS assay (AID 1645842; active means well fitted curve in the direction sought with a large enough effect in the repeat runs; an effect the other way counts as inactive or inconclusive; further: potency means the concentration at half of the fitted maximal effect; nearly all actives have a fitted effect of over 55% in size). An outline of the steps: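 P450-Glo CYP2C9 system: proluciferin substrate with enzyme in mix containing 0.4% BSA, 10 min at room temperature, then NADPH regeneration solution added and incubated 1 h at 37C. Detection reagent stopped reaction; luminescence read after 20 min as RLU.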

Test [5] is described as follows: Confirmation and Secondary Assay for Modulators of Hemoglobin Beta Chain Splicing at IVS2 654 locus (AID 910).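 Further: HeLa cells stably carrying EGFP split by mutant beta-globin IVS2-654 intron; % of control where 0% means no effect.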 Put shortly: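 HeLa cells stably expressing EGFP interrupted by β-globin IVS2-654 intron, seeded overnight in Opti-MEM/2% FCS, then treated 2 days at 37 °C. Restored splicing read as total peak GFP intensity per well by laser scanning cytometry (488 nm excitation, 500–520 nm emission); 500 nM antisense PNA as control.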

Test [6] can be described thus: Confirmation and Secondary Assay for Modulators of Hemoglobin Beta Chain Splicing at IVS2 705 locus (AID 930).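 Further: HeLa cells stably expressing the EGFP-705 splicing reporter; GFP fluorescence per well restored by corrected splicing of the IVS2-705 intron in EGFP; % of control where 0% means no effect.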 An outline of the steps: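 HeLa IVS2-705 EGFP reporter cells, 500/well, compound 2 d at 37C; correct splicing yields fluorescent EGFP. Control: 500 nM antisense PNA. Read-out: total peak GFP intensity.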
Test [7] deals with Ubiquitin carboxyl-terminal hydrolase 1 (Homo sapiens) (UniProt O94782). Briefly: Inhibitors of USP1/UAF1: Pilot qHTS (AID 504865).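 Further: rhodamine fluorescence freed from ubiquitin-rhodamine substrate followed over time; top concentration of the series differs between compounds; on the % scale 0 is the no-effect control and ±100 the full control effect; nearly all actives have a fitted effect of over 35% in size.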 Put shortly: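 In 50mM HEPES pH 7.8 containing 0.5mM EDTA, 1mM TCEP, 0.1 mg/ml BSA and 0.01% Tween-20, 1nM USP1/UAF1 is exposed to compound for 15 min, then Ub-Rho (150nM final) is added and fluorescence is read over time.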
The mark [8] stands for this setting: measured here: cell count channel max response.
Where [9] appears, read: measured here: lipid channel max response.

Where “and” joins values, the source holds several entries; their conditions need not be identical. Equal entries are not always repeated. Results filed as inconclusive are left out. Calls of active or inactive are those of the source. Unless noted, the call rests on the fitted dose curve; in most records, active means well fitted curve in the direction sought with a large enough effect; inconclusive means small, poorly fitted or top-dose-only effect, or another doubt; inactive means no such curve, though single readings can be large; an effect the other way counts as inactive or inconclusive.

Cytochrome P450 3A4 (Homo sapiens), sequence (P08684 whole entry, looked up): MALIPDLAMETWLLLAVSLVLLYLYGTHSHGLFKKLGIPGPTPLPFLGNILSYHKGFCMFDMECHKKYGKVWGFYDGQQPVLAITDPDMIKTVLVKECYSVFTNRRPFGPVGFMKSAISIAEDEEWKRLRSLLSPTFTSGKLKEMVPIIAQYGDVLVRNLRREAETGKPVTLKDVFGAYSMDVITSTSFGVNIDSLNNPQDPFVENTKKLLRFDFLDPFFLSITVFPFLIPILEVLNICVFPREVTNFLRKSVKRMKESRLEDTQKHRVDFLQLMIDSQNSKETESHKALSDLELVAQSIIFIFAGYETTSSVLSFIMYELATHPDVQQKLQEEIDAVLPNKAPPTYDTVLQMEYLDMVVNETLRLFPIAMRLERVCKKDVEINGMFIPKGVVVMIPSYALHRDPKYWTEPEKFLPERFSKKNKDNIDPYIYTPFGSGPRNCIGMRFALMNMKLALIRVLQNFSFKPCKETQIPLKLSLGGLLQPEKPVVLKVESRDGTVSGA
Cytochrome P450 2C9 (Homo sapiens), sequence (P11712 whole entry, looked up): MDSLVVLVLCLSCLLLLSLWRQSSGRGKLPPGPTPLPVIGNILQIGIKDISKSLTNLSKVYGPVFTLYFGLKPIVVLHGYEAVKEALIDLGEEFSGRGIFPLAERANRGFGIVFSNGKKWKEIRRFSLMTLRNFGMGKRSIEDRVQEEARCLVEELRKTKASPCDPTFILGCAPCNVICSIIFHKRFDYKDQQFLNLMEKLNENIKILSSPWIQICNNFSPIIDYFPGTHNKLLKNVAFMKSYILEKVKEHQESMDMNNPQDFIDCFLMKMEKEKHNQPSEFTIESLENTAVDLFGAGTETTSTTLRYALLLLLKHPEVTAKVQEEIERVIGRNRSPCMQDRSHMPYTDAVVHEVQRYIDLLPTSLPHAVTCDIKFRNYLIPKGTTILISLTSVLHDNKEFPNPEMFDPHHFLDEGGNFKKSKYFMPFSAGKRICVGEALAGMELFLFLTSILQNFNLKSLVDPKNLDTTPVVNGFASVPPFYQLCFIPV
Ubiquitin carboxyl-terminal hydrolase 1 (Homo sapiens), sequence (O94782 whole entry, looked up): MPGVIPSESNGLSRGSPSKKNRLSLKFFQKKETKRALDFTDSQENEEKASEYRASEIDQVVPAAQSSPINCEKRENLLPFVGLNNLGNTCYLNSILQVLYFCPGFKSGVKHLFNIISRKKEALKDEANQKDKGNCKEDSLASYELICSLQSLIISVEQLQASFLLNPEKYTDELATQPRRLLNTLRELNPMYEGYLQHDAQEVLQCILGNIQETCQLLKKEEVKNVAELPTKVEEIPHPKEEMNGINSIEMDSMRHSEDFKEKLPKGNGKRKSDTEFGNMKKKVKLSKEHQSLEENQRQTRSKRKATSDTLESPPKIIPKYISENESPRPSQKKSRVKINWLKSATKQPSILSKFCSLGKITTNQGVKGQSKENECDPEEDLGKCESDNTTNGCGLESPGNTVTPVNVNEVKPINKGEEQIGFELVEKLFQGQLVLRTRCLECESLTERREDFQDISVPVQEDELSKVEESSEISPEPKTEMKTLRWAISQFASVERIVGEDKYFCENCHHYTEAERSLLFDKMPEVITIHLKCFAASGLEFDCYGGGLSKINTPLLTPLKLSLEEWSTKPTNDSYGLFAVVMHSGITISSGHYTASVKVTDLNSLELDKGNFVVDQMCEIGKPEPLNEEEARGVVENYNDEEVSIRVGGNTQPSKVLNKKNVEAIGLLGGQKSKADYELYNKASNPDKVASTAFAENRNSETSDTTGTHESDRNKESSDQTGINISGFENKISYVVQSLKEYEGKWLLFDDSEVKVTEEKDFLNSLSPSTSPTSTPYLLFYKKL

Consider `COC(=O)C1OC(=O)C2OC23[C@]2(C)C(O)CC4C(C)(C)C(OC(C)=O)CC(OC(C)=O)[C@@]4(C)C2CC[C@@]13C` (some centres undefined), for which the Potency in test [1] was 251 nM (active) and 794 nM (active). In test [2], the Potency result was “inactive”. The activity change, negative = inhibition in test [3] was -1.67% (inactive) and 3.12% (inactive). Besides, the max response in test [3] (setting [8]) is 17.5% and 7.5%; in test [3] (setting [9]) it was 17.7% and 13.2%.
As to `Cc1nnc(SCC(=O)NCc2ccccc2Cl)c2nn(-c3ccccc3)c(C)c12`, the Potency in test [4] is 3.01 µM (active).
On to `C=C1C2CC[C@@]3(C)C(c4ccoc4)OC(=O)C[C@@]13OC1CC(O)C(C)(C)C(CC(=O)OC)[C@@]12C` (some centres undefined), for which the Potency in test [1] is 12.6 µM (active) and 7.94 µM (active). Besides, the Potency entry in test [2], in test [5] and in test [7] was “inactive” each time. For the same molecule, the call in test [6] was inactive. The activity change, negative = inhibition in test [3] is -26.4% (inactive) and -20.4% (inactive). In addition, the max response in test [3] (setting [8]) was 9.22% and 0.891%; in test [3] (setting [9]), -12.6% and -14.6%.

Values taken from PubChem BioAssay (NCATS).
